Laboratory results taken from publication PMC5540273 (PLoS ONE, 2017).
Like-named read-outs stand apart in the source and are kept apart here.

Legend:
Settings in all cases: n = 1
[1] = system: FLT3
[2] = system: FLT4
[3] = system: FRK
[4] = system: FYN
[5] = system: GAK
[6] = system: T1, GCN2(Kin.Dom.2,S808G)
T1 construct: gene EIF2AK4

[7] = system: GRK1
[8] = system: T2, GRK2
T2 construct: gene ADRBK1

[9] = system: T3, GRK3
T3 construct: gene ADRBK2

[10] = system: GRK4
[11] = concentration: 1 μM, replicates: in singlicate
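Also: KINOMEscan kinase panel screen.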

Compound	%Inh [1, 11] [%]	%Inh [2, 11] [%]	%Inh [3, 11] [%]	%Inh [4, 11] [%]	%Inh [5, 11] [%]	%Inh [6, 11] [%]	%Inh [7, 11] [%]	%Inh [8, 11] [%]	%Inh [9, 11] [%]	%Inh [10, 11] [%]	%Inh ([1]; 1 µM) [%]	%Inh ([2]; 1 µM) [%]	%Inh ([3]; 1 µM) [%]	%Inh ([4]; 1 µM) [%]	%Inh ([5]; 1 µM) [%]	%Inh ([6]; 1 µM) [%]	%Inh ([7]; 1 µM) [%]	%Inh ([8]; 1 µM) [%]	%Inh ([9]; 1 µM) [%]	%Inh ([10]; 1 µM) [%]
Cc1nnc(-c2ccc3occ(-c4ccc(S(C)=O)cc4)c3c2)[nH]1 (centres unmarked)	33	18	1	0	24	0	20	0	40	11	–	–	–	–	–	–	–	–	–	–
Cc1c(O)cccc1Nc1ccnc2ccc(C(F)(F)F)cc12.Cl [GW466413]	0	9	79	68	64	9	14	0	8	0	–	–	–	–	–	–	–	–	–	–
Cc1cccc(-c2nc(-c3ccc(S(C)(=O)=O)cc3)sc2-c2ccnc(NCCc3ccccc3)c2)c1	0	7	66	0	0	16	11	0	6	0	–	–	–	–	–	–	–	–	–	–
Cl.c1ccc(-c2n[nH]cc2-c2ccnc(-c3ccc(CN4CCOCC4)cc3)c2)nc1 [GW776245]	0	14	0	0	46	0	37	0	0	31	–	–	–	–	–	–	–	–	–	–
Cc1ccc(-c2cc(-c3c[nH]nc3-c3ccccn3)ccn2)cc1 [GW684088]	0	0	4	0	80	0	8	0	74	0	–	–	–	–	–	–	–	–	–	–
NC(=O)c1nnc2ccccc2c1N	15	5	0	0	24	13	12	67	13	28	–	–	–	–	–	–	–	–	–	–
O=c1cc(N2CCOCC2)nc2n(Cc3cccc(Cl)c3Cl)ccn12 [GSK2286295]	0	3	0	47	6	0	5	0	0	0	–	–	–	–	–	–	–	–	–	–
Cn1cncc1-c1ccc2ncnc(Nc3ccc(OCc4ccccc4)cc3)c2c1 [GW320571]	62	6	8	12	0	0	8	7	0	0	–	–	–	–	–	–	–	–	–	–
O=C(Nc1ccc2c(c1)OCO2)NC1CCN(c2ccnc(Nc3ccc(F)cc3)n2)C1 (centres unmarked) [GSK1379724]	0	0	11	9	0	6	0	0	93.7	0	–	–	–	–	–	–	–	–	–	–
COc1cc2ncnc(Nc3ccc4nc(-c5ccccc5)[nH]c4c3)c2cc1OC.Cl [GW282450]	0	0	0	34	68	0	0	0	14	11	–	–	–	–	–	–	–	–	–	–
CN1C(=O)C(Nc2ccc(Cl)c(C(=O)O)c2)=C(c2ccc(Cl)cc2)C1=O [SB-404290]	0	0	0	0	14	9	12	0	4	19	–	–	–	–	–	–	–	–	–	–
COc1cccc(-c2cc(-c3c[nH]nc3-c3ccccn3)ccn2)c1 [GW680338]	0	83	10	11	75	7	1	0	14	0	–	–	–	–	–	–	–	–	–	–
CC1=C(C(=O)Nc2cc3cn[nH]c3cc2F)C(c2ccc(C(F)(F)F)cc2)CC(=O)N1 (centres unmarked) [GSK429286]	0	11	18	26	0	14	5	27	73	10	–	–	–	–	–	–	–	–	–	–
Cc1cccc(-c2cc(Nc3ccncc3)c3ccccc3n2)n1 [GSK223675]	0	0	0	40	0	0	0	0	0	0	–	–	–	–	–	–	–	–	–	–
Cc1cccc(-c2nc(Nc3ccncc3)c3ccccc3n2)n1 [GW855857]	0	1	15	13	0	0	0	0	0	0	–	–	–	–	–	–	–	–	–	–
CC(=O)Nc1nc2cnc(Nc3cc(NC(=O)c4cccc(CCC#N)c4)ccc3C)nc2s1	0	30	83	4	7	0	0	0	0	0	–	–	–	–	–	–	–	–	–	–
Cn1ccc2ncnc(Oc3ccc(NC(=O)Nc4ccccc4)cc3)c21	97.4	15	11	4	4	11	0	0	11	0	–	–	–	–	–	–	–	–	–	–
Cc1cc(-c2ccc3c(c2)CC[C@@H](N[C@@H](C)c2ccccc2)C3)cnc1N.Cl [GW412617]	27	22	19	27	33	26	0	0	17	0	–	–	–	–	–	–	–	–	–	–

Compound	%Inh [1, 11] [%]	%Inh [2, 11] [%]	%Inh [3, 11] [%]	%Inh [4, 11] [%]	%Inh [5, 11] [%]	%Inh [6, 11] [%]	%Inh [7, 11] [%]	%Inh [8, 11] [%]	%Inh [9, 11] [%]	%Inh [10, 11] [%]	%Inh ([1]; 1 µM) [%]	%Inh ([2]; 1 µM) [%]	%Inh ([3]; 1 µM) [%]	%Inh ([4]; 1 µM) [%]	%Inh ([5]; 1 µM) [%]	%Inh ([6]; 1 µM) [%]	%Inh ([7]; 1 µM) [%]	%Inh ([8]; 1 µM) [%]	%Inh ([9]; 1 µM) [%]	%Inh ([10]; 1 µM) [%]
CN(C)CCN(C)C(=O)c1cc(-c2ccncc2)c(-c2ccc(Cl)c(O)c2)o1.Cl.Cl [SB-710397]	0	7	43	0	29	0	4	0	54	0	–	–	–	–	–	–	–	–	–	–
Cc1ccccc1-n1cnc2c(N)ncnc21 [SKF-97510]	0	0	0	8	0	0	0	0	0	0	–	–	–	–	–	–	–	–	–	–
COc1ccc(Nc2nccc(NCCNC(=O)Nc3ccccc3F)n2)cc1 [GSK1379901]	0	6	13	0	0	2	0	0	26	0	–	–	–	–	–	–	–	–	–	–
Nc1ncnc2[nH]c(-c3ccccc3)nc12 [AH5015]	0	0	13	39	44	27	0	0	49	0	–	–	–	–	–	–	–	–	–	–
Cc1c(Cn2ccn3c(=O)cc(N4CCOCC4)nc23)cccc1C(F)(F)F [GSK2289044]	0	0	0	30	10	0	0	0	0	0	–	–	–	–	–	–	–	–	–	–
COC(=O)c1c(-c2ccccc2)c2cc(OC)ccc2c(=O)n1Cc1ccccc1	8	9	45	0	6	2	0	0	1	0	–	–	–	–	–	–	–	–	–	–
Fc1cccc(COc2nnc(-c3ccc4c(c3)CCO4)o2)c1	4	0	0	0	2	5	0	0	23	0	–	–	–	–	–	–	–	–	–	–
Cl.Oc1ccc(-c2nc(-c3ccccc3)[nH]c2-c2ccncc2)cc1 [SB-428218]	0	0	37	23	36	8	57	0	75	0	–	–	–	–	–	–	–	–	–	–
O=C(Nc1ccccc1)Nc1cccc(Oc2ccc3nccn3n2)c1	4	67	0	0	0	14	0	0	0	23	–	–	–	–	–	–	–	–	–	–
Cc1ccc(C(=O)Nc2ccc(Nc3ccnc4cc(-c5ccccn5)ccc34)cc2O)cc1.Cl [GW440146]	0	0	48	41	7	12	0	0	24	0	–	–	–	–	–	–	–	–	–	–
Cc1ccc(NC(=O)Nc2cccc(Cl)c2)cc1-c1ccc(C(=O)Nc2ccncc2)cc1 [GSK1398468]	1	18	47	8	5	0	0	0	23	0	–	–	–	–	–	–	–	–	–	–
COc1ccc(CNC(=O)NC2CCN(c3ccnc(Nc4cc(OC)c(OC)c(OC)c4)n3)C2)cc1 (centres unmarked) [GSK1379748]	71	26	5	22	16	0	0	0	40	0	–	–	–	–	–	–	–	–	–	–
Cc1ccc(NC(=O)Nc2cc(C(C)(C)C)nn2-c2ccccc2)cc1 [GSK1014915]	98.6	15	22	4	11	9	9	0	92.4	7	–	–	–	–	–	–	–	–	–	–
COc1ccccc1-c1ccc2c(NC(=O)C3CC3)n[nH]c2n1 [SB-711239]	5	0	0	5	14	10	13	0	0	28	–	–	–	–	–	–	–	–	–	–
Clc1cc(Cl)cc(Nc2ccnc(Nc3cc(Cl)cc(Cl)c3)n2)c1 [GSK175726]	0	0	45	8	30	0	100	0	7	0	–	–	–	–	–	–	–	–	–	–
Cc1ccc(NC(=O)Nc2cccc(C(F)(F)F)c2)cc1 [GSK955403]	–	–	–	–	–	–	–	–	–	–	59	12	0	0	0	0	2	0	0	0
O=C1NC(=O)C(N2CCc3ccccc32)=C1c1ccccc1Cl [SB-373598]	2	20	20	18	0	4	19	0	0	24	–	–	–	–	–	–	–	–	–	–
